In PubChem BioAssay AID2108 (National Center for Advancing Translational Sciences (NCATS), 2009):
Results filed as inconclusive are left out. Activity calls are given as the source filed them. Calls come from the whole dose curve; as a rule, active = well fitted curve in the direction sought with a large enough effect; inconclusive = small, poorly fitted or top-dose-only effect, or effect the other way, or another doubt; inactive = no such curve, though single readings can be large or run the other way. Non-standard residues stand in square brackets, D forms with d. Residues, ends and D or L forms follow the SMILES beside them. *: point of attachment. Nle = CCCC[C@H](N)C(=O)O; Boc = CC(C)(C)OC(=O)*

Each molecule was assayed against Alpha-galactosidase A (Homo sapiens) (UniProt P06280) (assay: Confirmation of Inhibitors of Human alpha-Galactosidase Using Spleen Homogenate). Conditions: alpha-galactosidase enzyme activity; series mostly up to 56.2 µM.
Alpha-galactosidase A (Homo sapiens), sequence (P06280 32-429 limits assumed): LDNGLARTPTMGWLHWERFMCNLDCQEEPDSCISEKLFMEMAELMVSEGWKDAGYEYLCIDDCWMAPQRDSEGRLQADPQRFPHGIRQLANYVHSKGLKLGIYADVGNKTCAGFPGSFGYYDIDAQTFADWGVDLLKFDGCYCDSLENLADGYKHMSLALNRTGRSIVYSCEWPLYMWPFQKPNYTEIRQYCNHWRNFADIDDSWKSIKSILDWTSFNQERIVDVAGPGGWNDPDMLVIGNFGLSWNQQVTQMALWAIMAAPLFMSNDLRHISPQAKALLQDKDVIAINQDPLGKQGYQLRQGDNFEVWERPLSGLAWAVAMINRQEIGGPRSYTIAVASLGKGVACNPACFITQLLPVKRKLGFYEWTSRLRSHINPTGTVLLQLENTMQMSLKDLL
Outline: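 Human spleen homogenate (1 ug) with 1 mM 4-methylumbelliferyl-alpha-D-galactopyranoside in citrate-phosphate pH 5.0, 0.01% Tween-20, 37C 40 min; compounds 0.5 nM–58 uM final. Stopped at pH 10, fluorescence Ex 365/Em 440; AC50 from Hill fits.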
For `CCOc1ccccc1CNc1ccc(O)cc1`, the outcome was “inactive”. With `O=c1[nH]c(CN2CCN(c3ccccc3O)CC2)nc2ccccc12` the outcome was “inactive”. With `Cc1sc(-c2cc3cc(Cl)ccc3oc2=O)nc1-c1ccccc1` the outcome was “inactive”. `Cc1ccc(-c2cc(C(=O)N3CCN(S(=O)(=O)c4ccc(Br)s4)CC3)[nH]n2)c(C)c1` was tested, and the outcome was “inactive”. In the case of `CC1(C)CC(=O)c2cc(C(=O)NCc3ccco3)c(=O)n(-c3ccc(Cl)cc3)c2C1`, the outcome is reported as “inactive”. With `CCCC[C@H](NC(=O)[C@@H]1CCCN1C(=O)[C@H]1CCCN1C(=O)[C@H](Cc1ccccc1)NC(=O)[C@@H](Cc1c[nH]c2ccccc12)NC(=O)[C@H](C)NC(=O)[C@H](CCCN=C(N)N)NC(=O)OC(C)(C)C)C(N)=O` (Boc-RA[dW]F[dP]P[Nle]-NH2) the outcome was “inactive”. `COc1ccc(C2C(C(=O)c3ccco3)=C(O)C(=O)N2CC2CCCO2)c(OC)c1` (stereo unspecified) was tested, and the outcome was “inactive”. In the case of `Cc1cnc(C(=O)Nc2cc(S(=O)(=O)N3CCOCC3)ccc2N2CCN(C)CC2)cn1`, the outcome is reported as “inactive”. With `Cc1ccc(S(=O)(=O)N2CCN(C(=O)C3COc4ccccc4O3)CC2)cc1C` (stereo unspecified) the outcome was “inactive”. `CCC(C)Nc1nc(-c2cccc(OC)c2O)nc2ccccc12` (stereo unspecified) was tested, and the outcome was “inactive”. In the case of `Cc1ccc(N2CC(C(=O)NCc3ccc(C)n3C)CC2=O)cc1` (stereo unspecified), the outcome is reported as “inactive”. `CCn1c2ccccc2c2nnc(NN)nc21` was tested, and the outcome was “inactive”. With `Cc1ccccc1S(=O)(=O)N1CCOCC1` the outcome was “inactive”. In the case of `COc1ccc(/C=C/c2nnc(NC(=O)CSc3ccc(Cl)cc3)s2)cc1`, the outcome is reported as “inactive”. In the case of `NC(=S)NN=C1c2cc(S(=O)(=O)N3CCOCC3)ccc2-c2ccc(S(=O)(=O)N3CCOCC3)cc21`, the outcome is reported as “inactive”. In the case of `COc1cc(C2c3cc4c(cc3C(OC3OC5COC(C)O[C@@H]5C(O)C3O)C3COC(=O)C23)OCO4)cc(OC)c1O` (stereo partly specified), the outcome is reported as “inactive”. For `COc1ccc(C(=O)N2CCN(c3ccc([N+](=O)[O-])c(NCCc4ccc(OC)c(OC)c4)c3)CC2)cc1`, the outcome was “inactive”. With `CNC(=S)/N=C(\Nc1ccc(C)cc1)c1ccccc1` the outcome was “inactive”. For `Cn1c(-c2ccco2)nc2cc3ccccc3cc21`, the outcome was “inactive”. In the case of `O=c1oc2ccc(Br)cc2cc1-c1nc2c(s1)CCc1ccccc1-2`, the outcome is reported as “inactive”. For `O=S(=O)(c1ccc2nc(-c3ccco3)c(-c3ccco3)nc2c1)N1CCOCC1`, the outcome was “inactive”. In the case of `O=C(COC(=O)c1ccccc1Br)NCCc1ccc(F)cc1`, the outcome is reported as “inactive”. `Brc1ccc(C=Nc2ccc(Nc3ccccc3)cc2)s1` was tested, and the outcome was “inactive”. With `O=C1c2ccccc2NC(c2cccnc2)N1c1ccccc1F` (stereo unspecified) the outcome was “inactive”. `O=C(Cc1ncc(C(F)(F)F)cc1Cl)NCCc1ccccc1` was tested, and the outcome was “inactive”. In the case of `Cc1ccc(-c2nc3ncccn3c2Nc2ccc3c(c2)OCO3)o1`, the outcome is reported as “inactive”. `O=C(c1ccc2ccccc2c1)N1CCN(S(=O)(=O)c2ccccc2)CC1` was tested, and the outcome was “inactive”. In the case of `Cc1ccc(-c2cc(C(=O)N/N=C/c3c(C)nn(-c4ccccc4)c3C)n[nH]2)s1`, the outcome is reported as “inactive”. `Nc1ccc(S(=O)(=O)N2CCOCC2)cc1` was tested, and the outcome was “inactive”. With `O=C1NC[C@@H](Cc2cccc3ccccc23)N(CCc2cc(C(F)(F)F)cc(C(F)(F)F)c2)C1=O` the outcome was “inactive”. In the case of `CCCn1c(=O)c2c(C(F)(F)F)cc(-c3cccs3)nc2n(CCC)c1=O`, the outcome is reported as “inactive”. In the case of `COc1cc(CN2CCC(CO)(Cc3cccc(C(F)(F)F)c3)CC2)ccc1F`, the outcome is reported as “inactive”. For `O=C(NN=C1c2ccccc2-c2ccccc21)c1cccc(S(=O)(=O)N2CCOCC2)c1`, the outcome was “inactive”. In the case of `O=C(COc1ccc2ccccc2c1)N1CCN(C(=O)c2ccco2)CC1`, the outcome is reported as “inactive”. `CN(CCO)S(=O)(=O)c1ccc2c(c1)C(=NN)c1cc(S(=O)(=O)N(C)CCO)ccc1-2` was tested, and the outcome was “inactive”. With `COc1cc([C@@H]2c3cc4c(cc3[C@@H](OC3OC5COC(C)OC5C(O)C3O)[C@H]3COC(=O)[C@H]23)OCO4)cc(OC)c1O` (stereo partly specified) the outcome was “inactive”.
